Screen size: about 69,000 compounds; about 8,600 (12%) showed an effect of 50% or more. Shown is part of a subset that was picked to be rich in strong results.
test system: Plasmodium berghei; experiment: Screen against P. berghei liver stage (PbLuc), transformed with Luciferase, at 10uM; format: functional, HepG2; details: tested at 10 uM

Going from CC(C)NC(=O)[C@H]1C[C@@H]2[C@@H](C1)OCCN2CC1CC1 to CCO[C@H]1CN(CC2CCOCC2)[C@@H]2CCCO[C@H]12, the INHIBITION falls from 48.2% to 38.5%.

Going from N#Cc1ccc(F)c(CN(CC(=O)N2CCCC2)CC2CCCO2)c1 (stereo not drawn) to N#Cc1cccc(CN(CC(=O)N2CCCC2)CC2CCCO2)c1 (stereo not drawn), the INHIBITION rises from -13.5% to -4.91%.

First: N#Cc1csc(CN(CC(=O)N2CCCC2)CC2CCCO2)c1 (stereo not drawn)
Second: O=C(C1SCCc2sccc21)N1CCCCC1 (stereo not drawn)
The INHIBITION of the first is higher: 70.9% for the first, 62% for the second.

Going from O=C([C@@H]1CC[C@@H]2[C@@H](CCN2CCOCc2ccccc2)O1)N1CCCC1 to O=C(C1SCCc2ccccc21)N1CCC(O)CC1 (stereo not drawn), the INHIBITION rises from 32.1% to 50.8%.

Going from CCCNC(=O)CCOc1cccc(F)c1 to COc1c(Br)cccc1CCNC(=O)c1ncoc1C, the INHIBITION falls from 14.465% to -53.1%.

First: Cc1ccc(CN(CCN(C)C)C(=O)Nc2ccc(C)c(C#N)c2)s1
Second: Cc1ccc(CN(CCN(C)C)C(=O)Nc2cc(C(N)=O)ccc2C)s1
The INHIBITION of the first is higher: 60% for the first, 19.2% for the second.

Going from CC(=O)c1ccc(NC(=O)N(CCN(C)C)Cc2ccc(C)s2)cc1 to CN(C)CCN(Cc1ccc(C#N)cc1)C(=O)c1ccn(C)c(=O)c1, the INHIBITION falls from 26.6% to 8.38%.

Going from Cc1cnn(CC2CCCN2C(=O)c2cccnc2-n2cncn2)c1 (stereo not drawn) to Cc1cnn(CC2CCCCN2C(=O)Cn2nc(C)c(Cl)c2C)c1 (stereo not drawn), the INHIBITION falls from 31.9% to 13.8%.

Compared with Cc1cccc2c(CCNC(=O)NCC[S+](C)[O-])c[nH]c12 (stereo not drawn), Cc1cccc2c(CCNC(=O)NCCC[S+](C)[O-])c[nH]c12 (stereo not drawn) is higher in INHIBITION: 26.4% for the first, 51% for the second.

First: Cc1cccc2c(CCNC(=O)[C@H](N)c3ccccc3)c[nH]c12
Second: Cc1cccc2c(CCNS(=O)(=O)C3CCOC3)c[nH]c12 (stereo not drawn)
The INHIBITION of the first is higher: 61.1% for the first, 39.2% for the second.

First: CC(=O)N1CCC(C(=O)NCCc2c[nH]c3cc(C)ccc23)CC1
Second: CCC(CC)c1nnc(NC(=O)N2CCC(C(N)=O)CC2)s1
The INHIBITION of the first is lower: 11.9% for the first, 12.6% for the second.

Compared with O=C(CCNS(=O)(=O)c1ccc(Cl)cc1)NCc1ccoc1, CS(=O)(=O)NCCNC(=O)Cc1ccc(Br)s1 is lower in INHIBITION: -11.6% for the first, -62.1% for the second.

Compared with CCNc1ncc(C(=O)NC(CC)c2ccnn2C)cn1 (stereo not drawn), Cn1cnc2cc(CCC(=O)Nc3n[nH]c(C4CC4)n3)ccc21 is lower in INHIBITION: 48.2% for the first, 41.5% for the second.

Going from CC(C)(C)C(=O)N1CCC2(COCc3cnc(N4CCOCC4)nc32)C1 (stereo not drawn) to CCC(=O)N1CCC2(COCc3cnc(N4CCOCC4)nc32)C1 (stereo not drawn), the INHIBITION rises from -18.2% to 57.9%.

Compared with CC(C)NC(=O)N1CCC2(COCc3cnc(N4CCOCC4)nc32)C1 (stereo not drawn), COCC(=O)N1CCC2(COCc3cnc(N4CCOCC4)nc32)C1 (stereo not drawn) is higher in INHIBITION: -18.4% for the first, 84.7% for the second.

Going from O=C(CC1CC1)N1CCC2(COCc3cnc(N4CCOCC4)nc32)C1 (stereo not drawn) to O=C(C1CC1)N1CCC2(COCc3cnc(N4CCOCC4)nc32)C1 (stereo not drawn), the INHIBITION falls from 61.4% to 60.1%.

Compared with O=C(C1CCC1)N1CCC2(COCc3cnc(N4CCOCC4)nc32)C1 (stereo not drawn), COCCC(=O)N1CCC2(COCc3cnc(N4CCOCC4)nc32)C1 (stereo not drawn) is higher in INHIBITION: -4.56% for the first, 34.7% for the second.

Going from O=C(CC1CC1)N1CCC2(COCc3cnc(-c4cccnc4)nc32)C1 (stereo not drawn) to COCC(=O)N1CCC2(COCc3cnc(-c4ccccc4)nc32)C1 (stereo not drawn), the INHIBITION falls from 42.1% to -22.4%.

Going from O=C(C1CC1)N1CCC2(COCc3cnc(NCc4ccco4)nc32)C1 (stereo not drawn) to O=C(c1ccnnc1)N1CC[C@]2(C[C@H](Oc3ncccc3F)CO2)C1, the INHIBITION falls from -3.33% to -29.3%.

First: O=C([C@@H]1C[C@@H]2CCN(C3CCOCC3)C[C@H]2O1)N1CCOCC1
Second: CN(C)C1CCN(C(=O)C2SCCc3ccccc32)CC1 (stereo not drawn)
The INHIBITION of the first is lower: -28% for the first, 19.2% for the second.

Going from CC(=O)N1CCC(Cc2cnc(-c3c(C)nn(C)c3C)cn2)CC1 to Cc1nn(C)cc1-c1cc(C(=O)N2CCc3ncc(Cl)cc3C2)no1, the INHIBITION rises from -26.2% to 38.65%.

Compared with Cn1cnnc1C1CCCN(C(=O)c2cc3ccccc3[nH]2)C1 (stereo not drawn), COc1ccccc1-c1cc(C(=O)N2CCCC2)c2cnn(C)c2n1 is higher in INHIBITION: -8.11% for the first, 44.1% for the second.

Going from Cc1ccncc1C(=O)N1C[C@@H]2CN(c3ncccn3)C[C@]2(C(=O)O)C1 to CN(Cc1ccncc1)C(=O)NC1CCCN(c2ncccn2)C1 (stereo not drawn), the INHIBITION rises from 7.65% to 36.1%.

Compared with COCCN1CCCn2c(nc(Cn3cncn3)cc2=O)C1, COCCNC(=O)C1CCCN(c2ccc3nncn3n2)C1 (stereo not drawn) is lower in INHIBITION: 13.6% for the first, -21.9% for the second.

Compared with O=C(NCc1ccc(Cl)cc1)N1CCN(CC(O)C2CC2)CC1 (stereo not drawn), CC(=O)NC1CCCN(C(=O)NCc2cc[nH]n2)C1 (stereo not drawn) is higher in INHIBITION: 25.9% for the first, 31.9% for the second.

Compared with CS(=O)(=O)N1CCC(NC(=O)COc2ccc3ccccc3c2)CC1, CC(C)c1nnc(NC(=O)NC2CCN(Cc3ccccc3)C2)s1 (stereo not drawn) is lower in INHIBITION: 33.3% for the first, -15.05% for the second.

First: COCCN(C)Cc1nc(-c2cccc(F)c2F)oc1C
Second: Cc1oc(-c2cccc(F)c2F)nc1CN(C)CCO
The INHIBITION of the first is higher: 51.9% for the first, 11.3% for the second.

Going from Cc1oc(-c2cccc(F)c2F)nc1CN(C)CCC(C)(C)O to CN(C)C(=O)C1SCCc2ccccc21 (stereo not drawn), the INHIBITION rises from 16% to 38.9%.

CC(=O)NC1CCCN(C(=O)Nc2nnc(C(C)C)s2)C1 (stereo not drawn) and CCC(CC)c1nnc(NC(=O)N2CCCC(NC(C)=O)C2)s1 (stereo not drawn) are the same in INHIBITION: 52% for the first, 52% for the second.

Compared with CCCc1nnc(NC(=O)N2CCCC(NC(C)=O)C2)s1 (stereo not drawn), CC(=O)N1CCN(C(=O)C2SCCc3sccc32)CC1 (stereo not drawn) is lower in INHIBITION: 17% for the first, 8.47% for the second.

Going from NCCc1cc(N2CCOCC2)nc(NC2CC2)n1 to NC(=O)C1CCN(C(=O)C2SCCc3sccc32)CC1 (stereo not drawn), the INHIBITION rises from 18.25% to 69.7%.

First: CNC(=O)c1cc(NC(=O)Nc2cnn(CC(C)C)c2)ccc1F
Second: O=C1COC2(CCN(Cc3ccco3)CC2)CN1CCn1cccn1
The INHIBITION of the first is lower: 1.56% for the first, 4.02% for the second.

First: O=C(CCc1ccccn1)N1CCCC1
Second: CN1CCN(C(=O)C2SCCc3sccc32)CC1 (stereo not drawn)
The INHIBITION of the first is lower: -8.11% for the first, 39.7% for the second.

Going from O=C(C1SCCc2sccc21)N1CC(O)C1 (stereo not drawn) to O=C(C1SCCc2sccc21)N1CCC(O)CC1 (stereo not drawn), the INHIBITION rises from 6.33% to 20.1%.
